VACV E9 pol inh: vaccinia E9 polymerase processive synthesis inhibitors, primary screen, biochemical, absorbance; in vitro processive DNA synthesis, absorbance read-out; hits give low values; normalized absorbance, % (concentration not given with the values); hit rate 0.94% among 46,000; AID 493162, 2011; in the data active = normalized absorbance mostly below about 85%, no sharp cut-off; inactive = mostly above about 86%
* marks the source's active call; other numbers are inactive results; ! = not active in a repeat. Only a selection was taken, and hits are over-represented in it overall.

What do the screens show for `Cc1cc(NC(=O)CCC2CCCC2)nc2c1c(=O)oc1ccccc12`?
VACV E9 pol inh: 105

What do the screens show for `O=C(O)c1ccc2c(c1)N(Cc1ccc(Cl)cc1)CCS2`?
VACV E9 pol inh: 72*

Results for O=C(CS(=O)(=O)Cc1ccccc1)Nc1ccc2c(c1)OCCO2 ?
VACV E9 pol inh: 101

What do the screens show for `CC(C)CCN1C(=O)C(O)(CC(=O)c2cccc(C(F)(F)F)c2)c2ccccc21` (configuration not stated)?
VACV E9 pol inh: 103

Results for CCc1ccc(NC(=O)CN(C2=NC3CS(=O)(=O)CC3S2)c2ccc(CC)cc2)cc1 (configuration not stated) ?
VACV E9 pol inh: 91

How did COc1ccc2c(c1)c1c3n2CCN=C3N(C)CC1 do in these assays?
VACV E9 pol inh: 58*

How did Cc1nc2c([nH]1)C(c1ccc(C(C)C)cc1)C(C#N)=C(C#N)O2 (configuration not stated) do in these assays?
VACV E9 pol inh: 101

How did CCN1CCN(c2cc(C)c3ccc(OC)cc3n2)CC1 do in these assays?
VACV E9 pol inh: 99

Results for COC(CNC(=O)c1cc2c(C)nc3ccccc3c2o1)OC ?
VACV E9 pol inh: 91

What do the screens show for `COc1ccc(-c2nc(CS(=O)CC(=O)NC(C)c3ccccc3)c(C)o2)cc1OC` (configuration not stated)?
VACV E9 pol inh: 94

How did N#Cc1ccc(OCc2ccc(Cl)nc2)cc1 do in these assays?
VACV E9 pol inh: 109

How did Cc1occc1C(=O)Nc1ccc(F)c(F)c1 do in these assays?
VACV E9 pol inh: 100

What do the screens show for `C=CC1CN2CCC1CC2[C@H](O)c1ccnc2ccc(OC)cc12` (some centres not stated)?
VACV E9 pol inh: 97

What do the screens show for `Brc1ccccc1[C@@H]1Nc2ccccc2[C@@H]2C=CC[C@@H]21`?
VACV E9 pol inh: 100

How did Cc1nn(-c2ccccc2)c2sc(C(=O)NC(C)C)cc12 do in these assays?
VACV E9 pol inh: 82

What do the screens show for `COc1ccc2oc(=O)c(-c3ccccc3)cc2c1`?
VACV E9 pol inh: 104

How did O=S(=O)(NCCN1CCCC1)c1cc2ccccc2s1 do in these assays?
VACV E9 pol inh: 112

What do the screens show for `O=C(NCc1ccccc1)c1ccc2c(c1)sc1nc(-c3ccccc3)cn12`?
VACV E9 pol inh: 99

What do the screens show for `NS(=O)(=O)c1ccc2nc(NC(=O)c3cccs3)sc2c1`?
VACV E9 pol inh: 96

What do the screens show for `O=C(Nc1c(F)cccc1F)c1cccc(Oc2ccccc2)c1`?
VACV E9 pol inh: 107

How did COc1nc(C#N)c(N(C)C)o1 do in these assays?
VACV E9 pol inh: 99

How did O=C(O)c1cc(-c2cccs2)nc2ccc(Br)cc12 do in these assays?
VACV E9 pol inh: 34*

How did O=C(COc1ccccc1C(=O)O)NCc1ccccc1 do in these assays?
VACV E9 pol inh: 101

What do the screens show for `O=C(OC(C(=O)Nc1cc(C(F)(F)F)ccc1Cl)c1ccccc1)c1cccnc1` (configuration not stated)?
VACV E9 pol inh: 99

Results for Brc1ccc2noc(-c3ccccc3)c2c1 ?
VACV E9 pol inh: 100

What do the screens show for `COCc1cn2ccccc2n1`?
VACV E9 pol inh: 100

What do the screens show for `CCS(=O)(=O)N1CCN=C1SCc1ccc(Cl)cc1Cl`?
VACV E9 pol inh: 21*

Results for COc1ccccc1/C=C1\CC/C(=C\c2ccccc2OC)C1=O ?
VACV E9 pol inh: 106

What do the screens show for `CC(NC(=O)c1ccccc1)C(=O)NN` (configuration not stated)?
VACV E9 pol inh: 100

What do the screens show for `Cc1ccc(NC(=O)CCc2nnc3ccc(NCCCc4ccccc4)nn23)cc1`?
VACV E9 pol inh: 102

What do the screens show for `O=C(Oc1cccc(Nc2ncnc3ccccc23)c1)c1cccs1`?
VACV E9 pol inh: 98

Results for CC(C)(C)CC(=O)NCc1ccc(S(N)(=O)=O)cc1 ?
VACV E9 pol inh: 98

Results for CN(C)CCCNc1c2c(nc3ccccc13)CCC2 ?
VACV E9 pol inh: 27*

Results for Fc1ccc2nc(Nc3nc4ccc(F)cc4s3)sc2c1 ?
VACV E9 pol inh: 96

Results for O=C(NCCc1ccccc1)C1CCCN(c2ncnc3c2sc2cccc(F)c23)C1 (configuration not stated) ?
VACV E9 pol inh: 102

What do the screens show for `CCOC(=O)c1cnc2nc(NCc3ccc(Cl)cc3)[nH]n2c1=O`?
VACV E9 pol inh: 102

How did CCOc1nc2ccccc2c(=O)n1CCO do in these assays?
VACV E9 pol inh: 100

Results for S=c1nc2[nH]c(=S)[nH]c(=S)c2c(-c2ccco2)[nH]1 ?
VACV E9 pol inh: 60*

Results for O=C(O)CNS(=O)(=O)/C=C/c1ccccc1 ?
VACV E9 pol inh: 100

Results for CCC(C)NC(=O)c1c[nH]c2ccc(S(=O)(=O)N(C)c3cc(C)ccc3C)cc2c1=O (configuration not stated) ?
VACV E9 pol inh: 103

How did Cc1ccc(OCC(=O)NC(Cc2c[nH]c3ccccc23)C(=O)O)cc1 (configuration not stated) do in these assays?
VACV E9 pol inh: 94

What do the screens show for `CCN1/C(=C/c2scc[n+]2C)C=C(C)c2cc(OC)c3ccccc3c21`?
VACV E9 pol inh: 27*

How did Cn1c(=O)c2c(O)c(C=Nc3ccc(Cl)cc3)c(=O)n(C)c2n(C)c1=O do in these assays?
VACV E9 pol inh: 106

Results for CCC(C)Sc1nc2c([nH]c3ccccc32)c(=O)n1-c1ccccc1 (configuration not stated) ?
VACV E9 pol inh: 101

What do the screens show for `CNCC(O)Cn1c2ccccc2c2ccccc21` (configuration not stated)?
VACV E9 pol inh: 78*

How did COc1ccccc1CNCC(O)Cn1c2ccccc2c2ccccc21 (configuration not stated) do in these assays?
VACV E9 pol inh: 112

How did N#CCC(=O)Nc1ccncc1 do in these assays?
VACV E9 pol inh: 102

How did COC(=O)c1sccc1N1C(=O)C=C(C)C1=O do in these assays?
VACV E9 pol inh: 82

Results for CC(C)(C)c1csc(Cc2ccccc2Cl)n1 ?
VACV E9 pol inh: 99

Results for COc1ccc(-c2ccc3ccccc3n2)cc1OC ?
VACV E9 pol inh: 101

How did O=C(O)c1ccccc1Nc1ccccc1 do in these assays?
VACV E9 pol inh: 99

How did CO/N=C(/C(=O)NC1C(=O)N2C(C(=O)O)=C(COC(N)=O)CSC12)c1ccco1 (configuration not stated) do in these assays?
VACV E9 pol inh: 95

How did Cn1cc(-c2ccccc2C(=O)O)c(=O)c2ccccc21 do in these assays?
VACV E9 pol inh: 98

How did CSc1nc2ccc(NS(=O)(=O)c3ccccc3C(F)(F)F)cc2s1 do in these assays?
VACV E9 pol inh: 93

What do the screens show for `COc1ccc(S(=O)(=O)Cc2ccc(C(=O)N3CCOCC3)o2)cc1`?
VACV E9 pol inh: 98

What do the screens show for `Cc1ccc(S(=O)(=O)Nc2ccc(Br)cc2C(NCC(=O)O)c2ccccc2)cc1` (configuration not stated)?
VACV E9 pol inh: 68*

Results for N/N=C(\C(=O)O)c1ccccc1N ?
VACV E9 pol inh: 100

How did N=C(N)SCc1ccccc1 do in these assays?
VACV E9 pol inh: 96

Results for Cc1ccc(N(CC(O)Cn2c3ccccc3c3ccccc32)S(=O)(=O)c2ccccc2)cc1 (configuration not stated) ?
VACV E9 pol inh: 101

Results for O=C(/C=C1/Sc2ccccc2N(Cc2ccc(F)cc2)C1=O)NCc1ccccc1 ?
VACV E9 pol inh: 104

Results for CC(C)C1Nc2ccc(C(=O)O)cc2C2C=CCC21 (configuration not stated) ?
VACV E9 pol inh: 78*

What do the screens show for `COc1ccc(C(C#N)c2ccc(C(=O)c3ccc(F)cc3)cc2)cc1` (configuration not stated)?
VACV E9 pol inh: 98

How did O=C(c1cc2cc(Br)cc(Br)c2oc1=O)N1CCCCCC1 do in these assays?
VACV E9 pol inh: 102

How did O=C1c2ccccc2-c2onc3c(Br)cc(NCc4ccccc4)c1c23 do in these assays?
VACV E9 pol inh: 99

What do the screens show for `CC(C)CCNc1ncc2c(n1)CC(c1ccccc1Cl)CC2=O` (configuration not stated)?
VACV E9 pol inh: 99

Results for CCn1c2ccccc2c2cc(C=Nc3cccc(C#N)c3)ccc21 ?
VACV E9 pol inh: 77*

How did O=Nc1c(-c2c(O)[nH]c3ccccc23)[nH]c2ccccc12 do in these assays?
VACV E9 pol inh: 83*

High-throughput results deposited in PubChem BioAssay by ICCB-Longwood Screening Facility, Harvard Medical School.
